# Measurements: PubChem BioAssay AID1259420 (Broad Institute, 2018)
# Several values for one entry are separate records, joined by “and”; a condition that tells them apart may be missing. Equal values may be shown once. Among all 1,000 compounds or so, about 250 (25%) were called active. Inconclusive results (about 31%) are left out. Not all results are given here. Potency and affinity values are given separately. Unmarked numbers belong to inactive results. No rule for the calls is given here.
# Experiment: compound activity on host-cell Toxoplasma growth – dose response (AID 1259420);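 also: host cells were HeLa; final incubation lasted 72 hours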
# Conditions: Toxoplasma gondii growth in host cells, no IFN-gamma
structure (smiles),measurement,setting,value
CC=Cc1ccc2n(c1=O)C[C@H]1[C@H](CO)[C@@H](C(=O)Nc3ccc(-c4ccccc4)cc3)[C@@H]2N1C(=O)CC (mixture of isomers),max activity,at 19.5 µM unless noted,-8.34%
CC(=O)NC1=NN(C(C)=O)C(C)(c2ccccc2)S1 (stereo unspecified),max activity,at 19.5 µM unless noted,5.61% [at 0.16 µM]
COc1ccccc1C#Cc1ccc([C@H]2[C@H](CO)N3CCCCN(C(=O)C4CCC4)C[C@@H]23)cc1,max activity,at 10 µM,11.5%
same,max activity,at 19.5 µM,-7.69%
CN(C)CCNC(=O)c1ccc2onc(-c3coc(C4CC4)n3)c2c1,max activity,at 19.5 µM unless noted,24.6%
COc1ccccc1Cn1ncc2c1CCCC2NC(=O)c1cc(-c2cccs2)no1 (stereo unspecified),max activity,at 19.5 µM unless noted,11.7% [at 1.2 µM]
O=C(C1CCOCC1)N1CC(=O)N2[C@H](C1)[C@@H](c1ccc(/C=C/c3ccccc3)cc1)[C@@H]2CO,max activity,at 19.5 µM unless noted,10.5% [at 0.6 µM]
O=C(C1CCC1)N1CC(=O)N2[C@H](CO)[C@H](c3ccc(Br)cc3)[C@H]2C1,max activity,at 19.5 µM unless noted,-11.4% [at 10 µM]
Cc1nc(Cn2cnc(-c3nc(C(=O)NCc4cc(F)cc(F)c4)c4ccccn34)c2)cs1,max activity,at 19.5 µM unless noted,15.4%
COC(=O)c1sccc1S(=O)(=O)N[C@@H]1CC[C@@H](N)C1,max activity,at 19.5 µM unless noted,-5.2%
CN(c1ccccc1)c1ccc2ccc(C(=O)N3CCCC3)cn12,max activity,at 19.5 µM unless noted,-21% [at 0.16 µM]
O=C(c1ccc(F)cc1)N1c2ccccc2Sc2ccc(C(F)(F)F)cc21,max activity,at 19.5 µM unless noted,12.1% [at 10 µM]
O=C(NC1CCCC1)N1CCCCN2[C@@H](CO)[C@@H](c3ccc(-c4cccnc4)cc3)[C@@H]2C1,max activity,at 19.5 µM unless noted,-13.7% [at 2.6 µM]
CCc1ccc(S(=O)(=O)N2CCC3(CCC(C(=O)N4CCCC4)O3)CC2)cc1 (stereo unspecified),max activity,at 19.5 µM unless noted,-11.2% [at 1.2 µM]
COc1cccc(C(=O)Nc2ccc3c(c2)C(=O)N(C)[C@@H]2CC[C@H](CC(=O)N[C@H](C)c4ccccc4)O[C@@H]2CO3)c1,max activity,at 19.5 µM unless noted,-19.3% [at 1.2 µM]
CN1C(=O)c2cc(NC(=O)Cc3cccs3)ccc2OC[C@@H]2O[C@H](CC(=O)N[C@@H]3CCN(Cc4ccccc4)C3)CC[C@@H]21,max activity,at 19.5 µM unless noted,32%
CN1C(=O)c2cc(NC(=O)Cc3cccs3)ccc2OC[C@@H]2O[C@H](CC(=O)N[C@H]3CCN(Cc4ccccc4)C3)CC[C@@H]21,max activity,at 19.5 µM unless noted,35.3% and 9.67%
CN1C(=O)c2cc(NC(=O)Cc3cccs3)ccc2OC[C@@H]2O[C@H](CC(=O)NCC3CCCCC3)CC[C@@H]21,max activity,at 19.5 µM unless noted,9.14% [at 0.6 µM]
Cc1ccccc1-c1ccc([C@H]2[C@H](CO)N3CCCCN(S(=O)(=O)Cc4ccccc4)C[C@@H]23)cc1,max activity,at 19.5 µM unless noted,27%
O=C(NCC1CC1)C1CN(C(=O)c2ccoc2)CC12CCOCC2 (stereo unspecified),max activity,at 19.5 µM unless noted,10.2% [at 0.16 µM]
CS(=O)(=O)N1CC(=O)N2[C@H](C1)[C@@H](c1ccc(C#CCC3CCCC3)cc1)[C@@H]2CO,max activity,at 19.5 µM unless noted,17.8% [at 0.3 µM]
Cc1ccccc1S(=O)(=O)N1CC[C@H]2[C@H](CO)Nc3ccc(-c4ccc(F)cc4)cc3[C@H]21,max activity,at 19.5 µM unless noted,-15.5% [at 5 µM]
CC(C)CNC(=O)C1Cn2ccnc2C2(CCN(c3ncccn3)CC2)O1 (stereo unspecified),max activity,at 19.5 µM unless noted,-6.18%
Fc1cccc(CN2CCC3(CC2)CC(OCC2CC2)CO3)c1 (stereo unspecified),max activity,at 19.5 µM unless noted,-29.4% [at 10 µM]
COc1cccc(-c2nn(CC3CC3)c3c2[C@@H]2CN(C(=O)c4ccccc4)C[C@@H]2C3)c1,max activity,at 19.5 µM unless noted,29.4%
O=C(Cc1cccnc1)N1CC(=O)N2[C@H](CO)[C@H](c3ccc(/C=C/c4ccccc4)cc3)[C@@H]2C1,max activity,at 19.5 µM unless noted,-6.67% [at 10 µM]
O=C(Cc1cccnc1)N1CC(=O)N2[C@H](CO)[C@@H](c3ccc(/C=C/c4ccccc4)cc3)[C@@H]2C1,max activity,at 19.5 µM unless noted,14.8%
COCC(=O)N1CC(=O)N2[C@H](CO)[C@@H](c3ccc(-c4ccccc4F)cc3)[C@H]2C1,max activity,at 19.5 µM unless noted,10.5% [at 0.3 µM]
O=C(Cc1cccnc1)N1CC(=O)N2[C@H](CO)[C@@H](c3ccc(/C=C/c4ccccc4)cc3)[C@H]2C1,max activity,at 19.5 µM unless noted,15.6%
Cc1ccccc1-c1ccc([C@@H]2[C@H](CO)N3C(=O)CN(C(=O)c4ccncc4)C[C@@H]23)cc1,max activity,at 19.5 µM unless noted,13%
COC(=O)/C=c1\sc2nc(=O)c(C)nn2c1=O,max activity,at 19.5 µM unless noted,-11.2% [at 10 µM]
COc1ccc(S(=O)(=O)N2CCC(c3nc4ccc(-c5ccncc5)cn4n3)CC2)cc1,max activity,at 19.5 µM unless noted,-32.4% [at 10 µM]
Cc1cccc(S(=O)(=O)N2CCc3nc(-c4cnn(C)c4)nc(NC4CC4)c3C2)c1,max activity,at 19.5 µM unless noted,-22.6% [at 1.2 µM]
Cc1nc(N2CCCC2)nc2c1CCN(S(=O)(=O)c1ccccc1)CC2,max activity,at 19.5 µM unless noted,-5.81% [at 10 µM]
COc1ccccc1-c1ccc(C2[C@@H]3CN(S(=O)(=O)c4ccc(C)cc4)C[C@H]2N3)cc1 (stereo partly specified),max activity,at 19.5 µM unless noted,22.8%
CC(C)(C)NC(=O)[C@@H]1CC2CCCCC2CN1C[C@@H](O)[C@H](Cc1ccccc1)NC(=O)[C@H](CC(N)=O)NC(=O)c1ccc2ccccc2n1 (stereo partly specified),max activity,at 19.5 µM unless noted,-8.44%
CC/C(=C(\c1ccccc1)c1ccc(OCCN(C)C)cc1)c1ccccc1,max activity,at 19.5 µM unless noted,22.1%
CCCNC(=O)c1cc(-c2ccn(CC3CC3)n2)n2ccccc12,max activity,at 19.5 µM unless noted,-19.1% [at 10 µM]
Cc1ccc(-c2cc(O)c3c(c2)CN(C(=O)CCN2CCCO2)CCO3)s1,max activity,at 19.5 µM unless noted,12.4% [at 10 µM]
N#Cc1ccc(-c2ccc([C@@H]3[C@@H](CO)N4C(=O)CNC[C@H]34)cc2)cc1,max activity,at 19.5 µM unless noted,33.8%
O=C1CNC[C@@H]2[C@H](c3ccc(C#Cc4cccnc4)cc3)[C@H](CO)N12,max activity,at 19.5 µM unless noted,16.3%
O=S1(=O)c2ccccc2C2(CCN(CC3CC3)C2)N1Cc1ccc(F)cc1 (stereo unspecified),max activity,at 19.5 µM unless noted,13.7%
CC(C)n1c(C(=O)Nc2cccc(F)c2)nc2c1CCN(Cc1ccccc1)C2,max activity,at 19.5 µM unless noted,-15.6% [at 10 µM]
CN(Cc1ccccn1)C(=O)C1=NOC2(CCN(S(=O)(=O)c3cccc(F)c3)C2)C1 (stereo unspecified),max activity,at 19.5 µM unless noted,-20.7% [at 10 µM]
CCC(=O)N1CC(=O)N2[C@H](CO)[C@H](c3ccc(C#CCC(C)C)cc3)[C@H]2C1,max activity,at 19.5 µM unless noted,13.7%
O=C1CNC[C@@H]2[C@H](c3ccc(C#Cc4cccnc4)cc3)[C@@H](CO)N12,max activity,at 19.5 µM unless noted,-12.5% [at 0.16 µM]
COC1CCCC(C(=O)N2CCC3(CC2)C(=O)Nc2ccc(-c4ccc(C(C)=O)cc4)cc23)C1 (stereo unspecified),max activity,at 19.5 µM unless noted,-15.4% [at 10 µM]
CC(C)CC#Cc1ccc([C@H]2[C@@H](CO)N3C(=O)CN(C(=O)Nc4cc(F)ccc4F)C[C@H]23)cc1,max activity,at 19.5 µM unless noted,17.1%
CC(C)CC#Cc1ccc([C@H]2[C@H]3CN(C(=O)Nc4cc(F)ccc4F)CC(=O)N3[C@H]2CO)cc1,max activity,at 19.5 µM unless noted,31.4%
CC(C)CC#Cc1ccc([C@@H]2[C@H](CO)N3C(=O)CN(C(=O)c4cccc(F)c4)C[C@@H]23)cc1,max activity,at 19.5 µM unless noted,12.3% [at 1.2 µM]
CC(C)CC#Cc1ccc([C@H]2[C@@H](CO)N3C(=O)CN(C(=O)c4cccc(F)c4)C[C@H]23)cc1,max activity,at 19.5 µM unless noted,19.6%
COc1ccc(CN2CCC3(CC(n4cnnc4)CO3)C2)cc1 (stereo unspecified),max activity,at 19.5 µM unless noted,41.3%
O=C(Cc1cccnc1)N1CC(=O)N2[C@H](CO)[C@H](c3ccc(C#CC4CCCCC4)cc3)[C@@H]2C1,max activity,at 10 µM,-8.18%
same,max activity,at 19.5 µM,7.75%
O=C(CC(F)(F)F)N1C[C@@H]2[C@H](c3ccccc31)[C@H](CO)N2CC1CCOCC1,max activity,at 19.5 µM unless noted,-6.58% [at 5 µM]
CN(C)C(=O)c1ccc(-c2ccc([C@H]3[C@H](CO)N4C(=O)CN(C(=O)CC5CC5)C[C@@H]34)cc2)cc1,max activity,at 19.5 µM unless noted,-9.43% [at 0.3 µM]
O=C(C1CCCCC1)N1[C@H](CO)[C@@H]2c3ccccc3N(S(=O)(=O)c3ccccc3)C[C@@H]21,max activity,at 19.5 µM unless noted,10.6% [at 5 µM]
CN(C)C(=O)c1cccc(-c2ccc(C3[C@H]4CNC[C@@H]3N4Cc3ccccc3C(F)(F)F)cc2)c1 (stereo partly specified),max activity,at 19.5 µM unless noted,-11.4%
COc1ccc(C#Cc2ccc3c(c2)[C@H]2[C@H](CCN2C(=O)c2cnccn2)[C@H](CO)N3)cc1,max activity,at 19.5 µM unless noted,21.9%
COCC(=O)N1CC(=O)N2[C@H](CO)[C@@H](c3ccc(-c4ccncc4)cc3)[C@H]2C1,max activity,at 19.5 µM unless noted,9.86% [at 2.6 µM]
CC(C)c1ccc(C(=O)N=C(N)N)cc1S(C)(=O)=O,max activity,at 19.5 µM unless noted,-6.61% [at 10 µM]
O=C1CNC[C@H]2[C@@H](c3ccc(C#Cc4cccnc4)cc3)[C@@H](CO)N12,max activity,at 19.5 µM unless noted,-4.61% [at 1.2 µM]
NCCCCCCNS(=O)(=O)c1ccc2c(Cl)cccc2c1,max activity,at 19.5 µM unless noted,-5.19% [at 10 µM]
NC(=O)CN1CCOCCOCCN(CC(N)=O)CCOCC1,max activity,at 19.5 µM unless noted,5.9% [at 5 µM]
COCCN(CCOC)C(=O)c1cc2c(c3ccccc3n2CC2CC2)n1-c1ncccn1,max activity,at 19.5 µM unless noted,18%
CN(C)S(=O)(=O)N1C[C@@H]2CN(Cc3ccoc3)CCO[C@H]2C1,max activity,at 19.5 µM unless noted,-18.6%
COC[C@H]1CN(C)C[C@]12CCN(C(=O)c1cc3ccccc3s1)C2,max activity,at 19.5 µM unless noted,11.6%
O=S1(=O)c2ccccc2OCC2(CCN(Cc3ccccc3)CC2)CN1CC1CC1,max activity,at 19.5 µM unless noted,19.2%
CCN1[C@@H]2CCN(C(=O)CC3CC3)CC[C@@H]2Oc2ccccc2S1(=O)=O,max activity,at 19.5 µM unless noted,19.2% [at 1.2 µM]
O=C(NCc1cncc2c1CCN(Cc1cccc(F)c1)C2)C1CC1,max activity,at 5 µM,9.94%
same,max activity,at 19.5 µM,14%
